Most compounds without a hit are left out; they make up all but 0.45% or so of the library.
TcdB inh: TcdB glycohydrolase inhibition. P18177. TcdB glycohydrolase enzymatic assay, plate reader. AID 652162. hit rate 0.24% among 350,000. inhibition, % at 9.99 µM; in the data active = inhibition above about 10%
FadD28 FP inh: M. tuberculosis FadD28 bisubstrate binding inhibition; FadD28 bisubstrate probe binding, fluorescence polarization; inhibition, % at 12.5 µM; hit rate 0.22% among 360,000; in the data active = inhibition above about 8.5%, passing the limit was not always enough
Y pestis TopoI: inhibitors of Yersinia pestis topoisomerase I; Y. pestis Topo-I cleavage product accumulation, plate reader; activity, % at 10 µM; hit rate 0.064% among 360,000; AID 504884; in the data active = activity above about 50%, passing the limit was not always enough
BioA inh: inhibitors of Mycobacterium tuberculosis BioA enzyme. purified M. tuberculosis BioA enzyme, plate reader. inhibition, % at 9.99 µM. hit rate 0.096% among 360,000; in the data active = inhibition above about 40%
Each line names hits and unclear results; the compound was inactive in the other large screens.

Cc1cccnc1NC(=S)NCCc1ccccc1	none (no result: BioA inh)
COc1ccc(Cl)cc1NC(=O)CSc1nnc(CNC(=O)c2ccco2)o1	none
CO[C@H]1CN(C)C(=O)c2cc(NS(C)(=O)=O)ccc2OC[C@H](C)N(C(=O)C2CCCC2)C[C@@H]1C	none (no result: FadD28 FP inh, Y pestis TopoI)
CN(Cc1c(F)cccc1Cl)C(=O)c1ccc(COc2ccccc2)cc1	Y pestis TopoI 55
S=C(NCCc1ccccc1)Nc1ncccn1	TcdB inh 11
CO[C@@H]1CN(C)C(=O)c2cc(NC(=O)C3CC3)ccc2OC[C@@H](C)N(C(=O)Nc2ccc(C(F)(F)F)cc2)C[C@H]1C	none (no result: FadD28 FP inh, Y pestis TopoI)
N#Cc1c(C#N)c(-c2ccccc2)n(-c2ccc(C(=O)O)cc2)c1N	FadD28 FP inh 12 (no result: TcdB inh)
COC(=O)C[C@@H]1CC[C@@H]2[C@H](COC[C@H](O)CN2C(=O)Nc2ccccc2OC)O1	TcdB inh 13 (no result: FadD28 FP inh, Y pestis TopoI)
O=C1COc2ccc(C(=O)COC(=O)CNS(=O)(=O)c3cccc(F)c3)cc2N1	TcdB inh 12
CCOC(=O)C1Nc2ccc(C(=O)O)cc2C2C=CCC12 (configuration not stated)	FadD28 FP inh 21
COC(=O)c1ccc(NC(=S)Nc2ccc(O)cc2)cc1	TcdB inh 10 (no result: BioA inh)
O=c1ccc2cc3c([nH]c4ccc(Br)cc43)oc-2c1O	FadD28 FP inh 22 (no result: TcdB inh)
O=C(C[C@@H]1CC[C@@H]2[C@H](COC[C@@H](O)CN2Cc2ccc(Oc3ccccc3)cc2)O1)Nc1nccs1	none (no result: FadD28 FP inh, Y pestis TopoI)
C/C(=N\N=C(/N)SC1CC(=O)N(c2ccc(Br)cc2)C1=O)c1cccs1 (configuration not stated)	FadD28 FP inh 10
COc1ccc(Cl)cc1NC(=O)CSc1nnc(-c2ccco2)o1	TcdB inh 19
CCC(=O)N1[C@@H]2c3ccc(-c4ccncc4)c(=O)n3C[C@H]1[C@H](CO)[C@H]2C(=O)NC1Cc2ccccc2C1	none (no result: FadD28 FP inh, Y pestis TopoI)
O=C(C[C@@H]1CC[C@H]2[C@@H](COC[C@@H](O)CN2Cc2ccc(Oc3ccccc3)cc2)O1)Nc1nccs1	TcdB inh 27 (no result: FadD28 FP inh, Y pestis TopoI)
COc1ccc(-c2csc(/C(C#N)=C\c3ccc(OC)c([N+](=O)[O-])c3)n2)cc1	none (no result: TcdB inh)
C=CCNc1nc(-c2ccc(O)c(C(N)=O)c2)cs1	none (no result: TcdB inh)
CO[C@H]1CN(C)C(=O)c2ccc(NS(C)(=O)=O)cc2OC[C@@H](C)N(C(=O)C2CC2)C[C@@H]1C	none (no result: FadD28 FP inh, Y pestis TopoI)
CCN(CC)C(=O)c1ccc2c(c1)C1C=CCC1C(C(=O)O)N2 (configuration not stated)	FadD28 FP inh 12
COc1ccc(-c2csc(/C(C#N)=C\c3ccc(O)c([N+](=O)[O-])c3)n2)cc1OC	FadD28 FP inh 9.5
CSCCC(NC(=O)COc1ccccc1)C(=O)N(C)Cc1c(F)cccc1Cl (configuration not stated)	none
CCS(=O)(=O)Nc1ccc2c(c1)C(=O)N(C)[C@H]1CC[C@H](CC(=O)NCCOC)O[C@@H]1CO2	none (no result: FadD28 FP inh, Y pestis TopoI)
COc1ccccc1-n1c(SCC(=O)O)nc2c(sc(=S)n2-c2ccc(C)c(C)c2)c1=O	TcdB inh 11 (no result: BioA inh)
COC1=CC(=O)C(O)=C(CCCCCCC/C=C/CCCCCCCC2=C(O)C(=O)C=C(OC)C2=O)C1=O	FadD28 FP inh 22 (no result: TcdB inh)
C[C@@H]1CN([C@@H](C)CO)C(=O)c2cc(-c3ccc(C(=O)N(C)C)cc3)cnc2O[C@@H]1CN(C)C(=O)c1ccncc1	none (no result: FadD28 FP inh, Y pestis TopoI)
Oc1ccc(N=Nc2ccccc2-c2nn[nH]n2)c(O)c1	FadD28 FP inh 22
C[C@@H]1CCCCO[C@@H](CN(C)C(=O)C2CCCCC2)[C@@H](C)CN([C@@H](C)CO)C(=O)c2cc(NS(=O)(=O)c3cccs3)ccc2O1	none (no result: TcdB inh, FadD28 FP inh, Y pestis TopoI)
O=C1COc2ccc(C(=O)COC(=O)Cc3ccccc3F)cc2N1	none (no result: FadD28 FP inh, BioA inh)
COc1ccc(CNC(=O)CN(Cc2ccc(C)cc2)S(=O)(=O)c2ccc(Cl)cc2)cc1	Y pestis TopoI 52 (no result: TcdB inh)
O=C(C[C@H]1CC[C@H]2[C@@H](COC[C@H](O)CN2C(=O)Nc2ccc(Cl)c(Cl)c2)O1)NCc1ccccc1	none (no result: FadD28 FP inh, Y pestis TopoI)
Oc1ccc(/C=N/n2cc(-c3ccccc3)[nH]c2=S)cc1	TcdB inh 14 (no result: BioA inh)
CCCCCCOc1ccc(N2C(=O)CC(S/C(N)=N/N=C(\C)c3cccs3)C2=O)cc1 (configuration not stated)	Y pestis TopoI 63 (no result: TcdB inh)
CC(C)(C)C(=O)C1=C(O)C(=O)N(c2ccccc2)C1c1ccccc1 (configuration not stated)	TcdB inh 22
CCN(c1ccc(NC(=O)CSc2ccc3c(c2)OCCO3)cc1)C(C)C	FadD28 FP inh 47
COCCNC(=O)C1Nc2ccc(C(F)(F)F)cc2C2C=CCC12 (configuration not stated)	none
CCC(=O)N1C[C@H](C)[C@H](OC)CN(C)C(=O)c2ccc(NC(=O)NC(C)C)cc2OC[C@@H]1C	none (no result: FadD28 FP inh, Y pestis TopoI)
O=C(C[C@@H]1CC[C@@H]2[C@H](COC[C@@H](O)CN2C(=O)Nc2ccc(Cl)c(Cl)c2)O1)NCc1ccncc1	TcdB inh 11 (no result: FadD28 FP inh, Y pestis TopoI)
CCCCCCCCCCCC1=C(O)C(=O)C=C(O)C1=O	none (no result: TcdB inh)
CC(=O)c1ccc2c(c1)C1C=CCC1C(c1cc3c(cc1Br)OCO3)N2 (configuration not stated)	none
COC(=O)c1ccc(OC(=O)c2ccc(OC)cc2)c(OC)c1	TcdB inh 11 (no result: BioA inh)
CNC[C@@H]1Oc2c(NC(=O)c3cc(C)nn3C)cccc2C(=O)N([C@H](C)CO)C[C@H]1C	none (no result: FadD28 FP inh, Y pestis TopoI)
O=c1ccc2cc(O)c(O)cc2o1	TcdB inh 13
O=C(C[C@@H]1CC[C@H]2[C@@H](COC[C@@H](O)CN2C(=O)c2ccccn2)O1)NC1CCC1	TcdB inh 10 (no result: FadD28 FP inh, Y pestis TopoI)
C[C@H]1CN([C@@H](C)CO)C(=O)c2cc(C#CC3(O)CCCC3)cnc2O[C@@H]1CN(C)C(=O)Nc1ccc2c(c1)OCO2	none (no result: FadD28 FP inh, Y pestis TopoI)
Cc1ccccc1-c1nn[nH]n1	none (no result: TcdB inh)
COc1ccc(C2C(C#N)=C(N)SC(N)=C2C#N)cc1OC	BioA inh 43 (no result: TcdB inh)
COc1cccc(C#Cc2ccc([C@H]3[C@H]4CN(S(=O)(=O)c5ccccc5C)CC(=O)N4[C@H]3CO)cc2)c1	none (no result: FadD28 FP inh, Y pestis TopoI, BioA inh)
O=C(CSc1ccc2c(c1)OCCO2)Nc1ccccc1	none
COc1ccc2nc(NNC(=O)C3COc4ccccc4O3)sc2c1 (configuration not stated)	TcdB inh 39
O=C(O)c1ccc(N=Nc2c(O)[nH]c3ccc(Br)cc23)cc1	none
CO[C@@H]1CN(C)C(=O)c2cc(NS(=O)(=O)c3ccccc3)ccc2OC[C@@H](C)N(Cc2cccnc2)C[C@@H]1C	none (no result: FadD28 FP inh, Y pestis TopoI)
C[C@H]1CN([C@@H](C)CO)C(=O)c2cc(/C=C/c3ccccc3)cnc2O[C@@H]1CN(C)C(=O)Nc1ccc(C(F)(F)F)cc1	none (no result: FadD28 FP inh, Y pestis TopoI)
NC(=O)c1cc(-c2csc(NCCc3ccccc3)n2)ccc1O	FadD28 FP inh 15
C/C(=N\N=C(/N)SC1CC(=O)N(c2ccccc2)C1=O)c1cccs1 (configuration not stated)	none (no result: TcdB inh)
COc1ccc(C2C(C#N)=C(N)OC(C(C)(C)C)=C2C#N)cc1OC (configuration not stated)	none (no result: TcdB inh)
CN(C)c1ccc(NC(=O)/C=C/c2c(Cl)cccc2Cl)cc1	TcdB inh 13 (no result: BioA inh)
CC(C)C1Nc2ccc(C(=O)O)cc2C2C=CCC21 (configuration not stated)	FadD28 FP inh 9.3 (no result: BioA inh)
CCCC1Nc2ccc(C(=O)O)cc2C2C=CCC12 (configuration not stated)	FadD28 FP inh 30 (no result: TcdB inh)
